Source: PubChem BioAssay (NCI)
This is part of a sample that, as a whole, favours compounds with a hit. Of some 79,000 tested, about 15% had one in any assay. Active and inactive are the calls of the source. No stated cut-off is given here; in the data, active means growth inhibition above about 70%; inactive means the rest.

Columns and labels:
[1] = NCI Yeast Anticancer Drug Screen. Data for the rad52 strain (AID 147);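 further: 0% = growth of vehicle-treated control cultures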; settings: S. cerevisiae rad52 mutant growth inhibition, hits give high values
Outline: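 Compounds are applied to a genetically defined yeast strain lacking normal DNA damage repair, and inhibition of growth is expressed relative to cultures given vehicle only.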

[2] = NCI Yeast Anticancer Drug Screen. Data for the wt1 strain (AID 149);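 further: 0% = growth of vehicle-treated wt1 cultures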; settings: S. cerevisiae wt1 strain (SPY 50644) growth inhibition, hits give high values
Outline: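 wt1 yeast, compound-treated; % growth inhibition vs vehicle control.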

[3] = NCI Yeast Anticancer Drug Screen. Data for the rad50EPP+ strain (AID 151);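 further: 0% = growth of vehicle-treated control cultures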; settings: S. cerevisiae rad50 mutant strain, hits give high values
Outline: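 Compounds were applied to the rad50EPP+ yeast strain, which bears a defined DNA repair alteration, and growth inhibition was determined relative to vehicle-treated cultures.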

[4] = NCI Yeast Anticancer Drug Screen. Data for the mgt1 strain (AID 153); settings: S. cerevisiae mgt1 mutant growth inhibition, hits give high values
Outline: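 Strain: mgt1 yeast, one of a set carrying defined DNA damage repair or cell cycle control alterations. Compound-treated growth compared with vehicle.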

[5] = NCI Yeast Anticancer Drug Screen. Data for the rad50 strain (AID 155);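 further: 0% = growth of vehicle-only cultures of the same strain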; settings: S. cerevisiae rad50 strain growth inhibition, hits give high values
Outline: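 Genetically altered yeast (DNA repair pathway); compound treatment; growth inhibition vs vehicle ctrl.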

[6] = NCI Yeast Anticancer Drug Screen. Data for the mec2-1 strain (AID 157); settings: S. cerevisiae mec2-1 strain, hits give high values
Outline: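 Strain: mec2-1 (DNA repair/cell cycle alteration). Compound exposure, then growth measured; inhibition expressed relative to vehicle.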

[7] = NCI Yeast Anticancer Drug Screen. Data for the rad14 strain (AID 159);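 further: 0% = growth of vehicle-treated control cultures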; settings: S. cerevisiae rad14 strain growth inhibition, hits give high values
Outline: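 Test compounds were applied to a repair-deficient yeast strain. Its growth was then compared with that of cultures given vehicle alone, and inhibition was expressed relative to those controls.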

[8] = NCI Yeast Anticancer Drug Screen. Data for the sgs1 mgt1 strain (AID 161);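 further: 0% = growth of cultures given vehicle only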; settings: S. cerevisiae sgs1 mgt1 strain, hits give high values
Outline: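 Read-out: growth inhibition vs vehicle controls. Cells: mutant yeast strain deficient in DNA damage repair.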

[9] = NCI Yeast Anticancer Drug Screen. Data for the CLN2oe strain (AID 163);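 further: 0% = growth of vehicle-only control cultures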; settings: S. cerevisiae CLN2oe strain, hits give high values
Outline: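 Growth of a genetically modified yeast strain is measured after compound exposure and compared with cultures given vehicle alone.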

[10] = NCI Yeast Anticancer Drug Screen. Data for the bub3 strain (AID 167); settings: S. cerevisiae bub3 mutant strain, hits give high values
Outline: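 Yeast carrying a defined mutation is treated with each compound, and growth is compared with that of vehicle-exposed cells to give inhibition.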

[11] = NCI Yeast Anticancer Drug Screen. Data for the wt2 strain (AID 169);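 further: 0% = growth of vehicle-treated yeast cultures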; settings: S. cerevisiae wt2 strain growth inhibition, hits give high values
Outline: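 This strain belongs to a panel of yeast strains with defined genetic alterations in DNA damage repair or cell cycle control. Compounds are applied, and growth inhibition is measured against vehicle-treated cultures.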

[12] = NCI Yeast Anticancer Drug Screen. Data for the mlh1 strain (AID 171);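 further: 0% = growth of vehicle-treated control cultures of the same strain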; settings: S. cerevisiae mlh1 strain growth inhibition, hits give high values
Outline: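 Growth of the mutant yeast strain after compound exposure, expressed as inhibition relative to vehicle-only controls.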

[13] = NCI Yeast Anticancer Drug Screen. Data for the sgs1 strain (AID 173);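 further: 0% = growth of vehicle-only control cultures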; settings: S. cerevisiae sgs1 mutant, hits give high values
Outline: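 Growth of a yeast strain bearing a defined genetic alteration is measured after compound treatment. Inhibition is expressed relative to vehicle-only controls.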

[14] = NCI Yeast Anticancer Drug Screen. Data for the mlh1 rad18 strain (AID 175); settings: S. cerevisiae mlh1 rad18 strain growth inhibition, hits give high values
Outline: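 Read-out is yeast growth inhibition, calculated against vehicle-only controls. The compound was applied to a strain engineered with DNA damage repair alterations.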

[15] = NCI Yeast Anticancer Drug Screen. Data for the rad18 strain (AID 177); settings: S. cerevisiae rad18 mutant growth inhibition, hits give high values
Outline: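 Growth of the mutant yeast strain after compound exposure, normalised to vehicle-only cultures.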

[16] = at 5.0 µM (retest, dose inferred, filed as 0.5)
[17] = at 50.0 µM (retest, dose inferred, filed as 5.0)

Measured: growth inhibition

Cc1ccc(Nc2nc3c(=O)n(C)c(=O)n(C)c3nc2Nc2ccc(C)cc2)cc1
inactive: [1]; at 1.2 µM -2% | [1]; at 3.7 µM 2% | [1]; at 11.0 µM 2% | [1]; at 33.0 µM 2% | [1]; at 100.0 µM 30% | [2]; at 1.2 µM 0% | [2]; at 3.7 µM -1% | [2]; at 11.0 µM 1% | [2]; at 33.0 µM -3% | [2]; at 100.0 µM 6% | [3]; at 1.2 µM 3% | [3]; at 3.7 µM -2% | [3]; at 11.0 µM -6% | [3]; at 33.0 µM -16% | [3]; at 100.0 µM 41% | [4]; at 1.2 µM -2% | [4]; at 3.7 µM -4% | [4]; at 11.0 µM -4% | [4]; at 33.0 µM 11% | [4]; at 100.0 µM -2% | [5]; at 1.2 µM -2% | [5]; at 3.7 µM 1% | [5]; [16] -13% | [5]; at 11.0 µM 2% | [5]; at 33.0 µM 0% | [5]; [17] 66% | [5]; at 100.0 µM 23% | [6]; at 1.2 µM -2% | [6]; at 3.7 µM 3% | [6]; [16] -9% | [6]; at 11.0 µM -2% | [6]; at 33.0 µM -4% | [6]; [17] 22% | [6]; at 100.0 µM 11% | [7]; at 1.2 µM 0% | [7]; at 3.7 µM -4% | [7]; at 11.0 µM -1% | [7]; at 33.0 µM -5% | [7]; at 100.0 µM 7% | [8]; [16] -2% | [8]; [17] 45% | [9]; at 1.2 µM -2% | [9]; at 3.7 µM 3% | [9]; at 11.0 µM -4% | [9]; at 33.0 µM -5% | [9]; at 100.0 µM -10% | [10]; at 1.2 µM -3% | [10]; at 3.7 µM -5% | [10]; [16] -9% | [10]; at 11.0 µM 0% | [10]; at 33.0 µM -1% | [10]; [17] 16% | [10]; at 100.0 µM 2% | [11]; at 1.2 µM 0% | [11]; at 3.7 µM -1% | [11]; at 11.0 µM -1% | [11]; at 33.0 µM -2% | [11]; at 100.0 µM 12% | [12]; at 1.2 µM 0% | [12]; at 3.7 µM -2% | [12]; at 11.0 µM 1% | [12]; at 33.0 µM -3% | [12]; at 100.0 µM 3% | [13]; at 1.2 µM -3% | [13]; at 3.7 µM 2% | [13]; at 11.0 µM 1% | [13]; at 33.0 µM 3% | [13]; at 100.0 µM 20% | [14]; [16] -14% | [15]; at 1.2 µM 2% | [15]; at 3.7 µM 0% | [15]; at 11.0 µM 11% | [15]; at 33.0 µM 4% | [15]; at 100.0 µM 46%
active: [5]; at 50.0 µM 92.5% | [6]; at 50.0 µM 95.3% | [8]; at 50.0 µM 92.8% | [10]; at 50.0 µM 94.5% | [14]; [17] 89% | [14]; at 50.0 µM 95.7%
